Each compound was assayed against Torsin-1A (Homo sapiens) (UniProt O14656) (assay: torsin A binders from cell lysate, primary screen, small-molecule microarray, wild-type, 635/667 nm (AID 1149)). Conditions: COS7 hTOR1A-WT lysate, 635 nm fluorescence, higher = more signal.
Torsin-1A (Homo sapiens), sequence (O14656 whole entry, looked up): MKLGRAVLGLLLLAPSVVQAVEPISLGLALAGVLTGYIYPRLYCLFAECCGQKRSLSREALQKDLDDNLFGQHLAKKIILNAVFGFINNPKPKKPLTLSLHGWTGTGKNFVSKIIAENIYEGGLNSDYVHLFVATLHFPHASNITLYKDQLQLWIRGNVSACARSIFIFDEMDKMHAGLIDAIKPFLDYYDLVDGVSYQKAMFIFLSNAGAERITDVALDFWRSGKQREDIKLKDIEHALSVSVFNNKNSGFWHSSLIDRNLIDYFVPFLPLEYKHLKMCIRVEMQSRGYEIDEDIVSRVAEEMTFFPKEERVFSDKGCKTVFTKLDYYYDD
`CCOC(=O)[C@H](Cc1ccccc1)NC(=O)CCC1CC(OC(=O)NCc2cccc3ccccc23)CC2(CCCC(COC(=O)NCCC(C)C)O2)O1` (stereo partly specified) gave a composite z-score of 1.5. `CC(C)CON=C1[C@H]2CCn3c(=O)n(Cc4cc5c(cc4Cl)OCO5)c(=O)n3[C@H]2[C@H](O)[C@@H]2O[C@H]12` showed a composite z-score of 1.39. With `CC(CCC(=O)OC[C@H]1O[C@H](C#Cc2ccccc2)C=C[C@@H]1Oc1ccc(C)cc1)=NO[C@H](C)c1cn([C@H](CO)Cc2ccccc2)nn1` the composite z-score was -0.234. Compound `COc1ccc(COC(=O)NN=C2C[C@@H](O)[C@@H](O)[C@@H]3[C@@H]4C(=O)N(c5ccc(F)cc5F)C(=O)[C@@H]4CC[C@H]23)cc1` has a composite z-score of -0.309. In the case of `C#CCCCON=C1[C@H]2CCn3c(=O)n(C)c(=O)n3[C@H]2[C@H](O)[C@@H]2O[C@H]12`, the composite z-score is reported as 0.326. For `CC(C)=CCCC(C)=CCON=C1C[C@@H](O)[C@@H](O)[C@@H]2[C@@H]3C(=O)N(C(C)(C)C)C(=O)[C@@H]3CC[C@@H]12`, the composite z-score was 0.244. `CCN1C(=O)[C@H]2[C@H]3[C@H](O)[C@H](O)CC(=O)[C@@H]3CC[C@H]2C1=O` was tested, and the composite z-score was -0.109. `O=C1CCCC=C1C(O)CCOC(c1ccccc1)(c1ccccc1)c1ccccc1` (stereo unspecified) gave a composite z-score of -0.981. In the case of `COC(=O)CC=C[C@@H](C)[C@@H](C=NOC[C@H]1O[C@H](c2ccccc2)C=C[C@@H]1Oc1ccc(OC)cc1)NS(=O)(=O)c1ccc(C)cc1`, the composite z-score is reported as -1.46. With `CC(CCN1CCCc2nc(C)c(C)cc21)=NO[C@@H](C)c1cc(-c2c(C)cc(C)cc2C)no1` the composite z-score was 0.464. `CO[C@H](C1CCCCC1)[C@H](C)C=CCC(=O)OCCCc1ccccc1` was tested, and the composite z-score was 0.113.

— PubChem BioAssay
